This is an account of results in PubChem BioAssay (NCI).

The structures appear in SMILES notation. Compounds without any hit were thinned out: in the full panel of roughly 83,000, 20% have a hit.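 Values shown are percent growth following 48 h exposure of cells in 96-well plates to a single concentration of compound; below 10 was considered active.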 A number with no mark means an inactive call. The source made the active and inactive calls.

What all share (assay): NCI-60 one-dose screen, 48 h (100 = growth as untreated, 0 = no growth, -100 = all killed)
The subject of one test is DU-145 prostate. The following applies: 10 µM unless noted.
Another test has as its system K-562 leukemia. The settings on record: 10 µM unless noted.
The test system of the next test is MALME-3M melanoma. The settings on record: 10 µM unless noted.
Another test concerns MDA-MB-231 breast. The following applies: 10 µM unless noted.
The test system of another test is RXF 393 renal. The settings on record: 10 µM unless noted.
The next test concerns SF-268 CNS. The settings on record: 10 µM unless noted.
The test system of another test is SF-295 CNS. The following applies: 10 µM unless noted.
The test system of another test is SF-539 CNS. The settings on record: 10 µM unless noted.
A further test concerns UACC-257 melanoma. The following applies: 10 µM.
The next test relates to M14 melanoma. The following applies: 10 µM unless noted.

Take `CC(C)C[C@H](NC(=O)[C@H](Cc1ccccc1)n1ccc(N2CCCCC2)cc1=O)B(O)O`: the growth is 41.3% in the test with DU-145 prostate; 9.62% (active) with K-562 leukemia; -23.8% (active) in the test on MALME-3M melanoma; -26.2% (active) in the test on MDA-MB-231 breast; -54% (active) with RXF 393 renal; -8.05% (active) in the test with SF-268 CNS. Further, the growth with SF-295 CNS is 7.12% (active); with SF-539 CNS, -11.5% (active); in the test on UACC-257 melanoma it was -16.9% (active); in the test on M14 melanoma it was 12.5%.

On to `CN(C)c1ccc(-c2ccc(-c3ccc(C(=N)N)cn3)o2)cc1`, for which the growth was -65.2% (active) in the test on DU-145 prostate; -46.7% (active) in the test with K-562 leukemia; -75.5% (active) in the test on MALME-3M melanoma; -84.4% (active) in the test on MDA-MB-231 breast; -81% (active) with RXF 393 renal; -49.2% (active) in the test on SF-268 CNS. For the same molecule, the growth in the test on SF-295 CNS was -69.7% (active); in the test on SF-539 CNS, -87.4% (active); in the test on UACC-257 melanoma, -83.8% (active); in the test with M14 melanoma, -74.4% (active).

For the molecule `O=C(NNC(=S)Nc1ccccc1)c1ccccn1`, the growth was 42.9% in the test on DU-145 prostate; 28.6% in the test on K-562 leukemia; 24.2% in the test on MALME-3M melanoma; 43.5% with MDA-MB-231 breast; 35.4% in the test on RXF 393 renal; 36.7% in the test with SF-268 CNS. Also, the growth in the test with SF-295 CNS is 42.1%; in the test with SF-539 CNS, 31.5%; in the test with UACC-257 melanoma it was 18.9%; with M14 melanoma, 25.3%.

Consider `COc1cc(OC)c(C(=O)/C=C/c2cccc(C(F)(F)F)c2)c(OC)c1`, for which the growth in the test with DU-145 prostate was 11.6%; in the test on K-562 leukemia, 11.8%; with MALME-3M melanoma it was 51.4%; in the test on MDA-MB-231 breast, 20.7%; in the test with RXF 393 renal it was -12.9% (active); in the test with SF-268 CNS it was 14.7%. For the same molecule, the growth in the test on SF-295 CNS was 17.4%; in the test with SF-539 CNS, -0.21% (active); in the test with UACC-257 melanoma, 31.3%; in the test on M14 melanoma, 9.53% (active).

On to `N#Cc1ccc(NC(=O)c2ccc3cccnc3c2O)cc1`, for which the growth with DU-145 prostate is 29.4%; in the test on K-562 leukemia it was 30.7%; with MALME-3M melanoma, 42.1%; with MDA-MB-231 breast it was 44.4%; in the test on RXF 393 renal it was 49.4%; in the test with SF-268 CNS, 21.6%. Moreover, the growth in the test on SF-295 CNS is 38.5%; with SF-539 CNS it was 17.1%; in the test with UACC-257 melanoma it was 13.5%; with M14 melanoma, 6.01% (active).

Take `Nc1c(C(=O)c2ccc(F)cc2)sc2nc3c(cc12)CCCC3`: the growth with DU-145 prostate is 77.9%; with K-562 leukemia, 25.8%; with MALME-3M melanoma, 31.7%; in the test on MDA-MB-231 breast it was 85.7%; in the test on RXF 393 renal, 56%; with SF-268 CNS, 87.4%. Besides, the growth in the test with SF-295 CNS is 72.6%; with SF-539 CNS, 95.3%; in the test with UACC-257 melanoma, 95%; in the test with M14 melanoma, 71%.

Turning to `COc1c(NC[C@H]2OC(O)[C@H](O)[C@@H](O)[C@@H]2O)c(=O)c1=O` (stereo not given in full), the growth was 115% with DU-145 prostate; 96.4% with K-562 leukemia; 92.9% in the test on MALME-3M melanoma; 106% with MDA-MB-231 breast; 96.6% in the test on RXF 393 renal; 102% in the test on SF-268 CNS. The growth in the test on SF-295 CNS is 107%; with SF-539 CNS, 94.1%; with UACC-257 melanoma, 102%; in the test with M14 melanoma, 108%.

Turning to `COc1ccc(S(=O)(=O)N2CCN(c3cc4c(cc3F)c(=O)c(C(=O)O)cn4C3CC3)CC2)c(OC)c1`, the growth in the test with DU-145 prostate was 98.3%; in the test on K-562 leukemia, 89.1%; in the test with MALME-3M melanoma, 98%; in the test with MDA-MB-231 breast, 101%; in the test with RXF 393 renal, 102%; with SF-268 CNS, 81.8%. Further, the growth in the test on SF-295 CNS was 91.4%; with SF-539 CNS, 88.8%; in the test with UACC-257 melanoma, 100%; with M14 melanoma it was 92.5%.

In the case of `Cc1ccc(C(=O)c2sc3nc4c(cc3c2N)CCCC4)c(C)c1`, the growth was 6.18% (active) with DU-145 prostate; 11.9% in the test with K-562 leukemia; 27% in the test with MALME-3M melanoma; 21.3% in the test with MDA-MB-231 breast; -16% (active) with RXF 393 renal; 44.1% with SF-268 CNS. Also, the growth in the test on SF-295 CNS is -4.3% (active); with SF-539 CNS, -25% (active); with UACC-257 melanoma it was 57.6%; in the test with M14 melanoma it was 30.6%.

In the case of `COc1cc(C(=O)/C=C/c2cc(C(=O)c3cc(OC)c(OC)c(OC)c3)ccc2OC)ccc1N`, the growth in the test on DU-145 prostate was 26.7%; in the test on K-562 leukemia it was 4.22% (active); with MALME-3M melanoma it was -36.1% (active); with MDA-MB-231 breast, 23.1%; in the test with RXF 393 renal, -32.5% (active); with SF-268 CNS, -28.1% (active). Further, the growth is 9.88% (active) in the test on SF-295 CNS, -53.2% (active) in the test with SF-539 CNS, -11.9% (active) in the test with UACC-257 melanoma and -52.9% (active) in the test with M14 melanoma.

For the molecule `COc1cc(/C=C2\C=C(c3ccc(F)cc3)N(Cc3ccccc3)C2=O)cc(OC)c1OC`, the growth in the test on DU-145 prostate was 94.8%; in the test with K-562 leukemia it was 56.1%; in the test on MALME-3M melanoma, 90.7%; with MDA-MB-231 breast it was 78.7%; in the test with RXF 393 renal, 64.5%; in the test on SF-268 CNS, 77.4%. In addition, the growth in the test with SF-295 CNS was 83.6%; with SF-539 CNS it was 87%; in the test with UACC-257 melanoma it was 79.3%; with M14 melanoma, 76.2%.

Take `N#Cc1ncc(-c2ccc(F)c(F)c2F)c(NC2CCCCCC2)n1`: the growth in the test with DU-145 prostate was 95.8%; in the test with K-562 leukemia, 76.8%; in the test with MALME-3M melanoma, 131%; with MDA-MB-231 breast, 67%; in the test on RXF 393 renal, 77.5%; in the test with SF-268 CNS, 66.6%. In addition, the growth in the test on SF-295 CNS was 97.8%; with SF-539 CNS, 93.7%; in the test on UACC-257 melanoma, 81.5%; in the test with M14 melanoma, 97.8%.

For the molecule `Nc1c(C(=O)Nc2ccccc2)sc2nc3c(cc12)CCCCC3`, the growth in the test with DU-145 prostate was 4.69% (active); in the test on K-562 leukemia, 14.8%; in the test with MALME-3M melanoma, -5.3% (active); in the test with MDA-MB-231 breast, 22.2%; in the test on RXF 393 renal it was -5.96% (active); in the test on SF-268 CNS it was 30.5%. The growth in the test with SF-295 CNS is -4.71% (active); in the test with SF-539 CNS, 7.96% (active); in the test with UACC-257 melanoma it was 41.5%; in the test with M14 melanoma it was 6.74% (active).
